According to PubChem BioAssay (NCATS):
Records with an inconclusive call do not appear. Entries that show only a call come without a potency. Active and inactive are the calls of the source. The call rests on the fitted dose curve.

Assay: Cytotoxicity counterscreen for inhibitors of SARS-CoV-2 cell entry (AID 1645845); further: nearly all actives have a fitted effect of over 50% in size
Settings: cell viability (SARS-CoV-2 entry assay cells); series mostly up to 57.1 µM
Text: Assay Provider: Wei Zheng, Ph.D.
National Center for Advancing Translational Sciences, National Institute of Health, Rockville, MD.
SARS-CoV-2 spike protein, within the viral envelope, mediates viral attachment and infection of host cells. The SARS-CoV-2 spike protein specifically binds to the host receptor ACE2 (Angiotensin-converting enzyme 2). This interaction promotes endocytosis of the viral particle, additional events lead to viral-host cell membrane fusion and release of the viral contents, allowing viral replication.
While SARS-CoV-2 requires BSL-3 facilities for live virus work, pseudo-typed partices (PP) that incorporate SARS-CoV-2 spike proteins without replication elements could facilitate studies on viral entry mechanisms in a BSL-2 setting. This PP cell entry assay could also enable screening of small molecule compound libraries in BSL-2 setting to identify inhibitors of SARS-CoV-2 cell entry. To eliminate false positive compounds, ATP content cytotoxicity assay was screened in the same cell line.
SEQUENCE No. (e.g., 1, 2, 3, etc.); […] (e.g., Cells, Incubation, Reagent, etc.); VALUE and DESCRIPTION.
1. Cells. Seed 1500 HEK293-ACE2 cells (Expi293F with stable expression of human ACE2) in 2 uL/well media (DMEM, 10% FBS, 1x L-glutamine, 1x Pen/Strep, 1 ug/ml puromycin) in white 1536-well assay plates (Greiner #782073).
2. Incubation. Incubate at 37 C with 5% CO2 overnight (~16 h).
3. Compounds. Dispense 23 nL/well compounds in DMSO via pin transfer.
4. Incubation. Incubate for 1 h at 37C 5% CO2.
5. Reagent. Dispense 2 uL/well of media (DMEM, 10% FBS, 1x L-glutamine, 1x Pen/Strep, 1 ug/ml puromycin).
6. Incubation. Incubate at for 48h at 37C 5% CO2
7. Reagent. Dispense 4 uL/well of ATPLite 1step luminescence assay reagent (PerkinElmer #6016739).
8. Incubation. Incubate for 15 min at room temperature.
9. Detection. Read luminescence signal (Viewlux plate reader, PerkinElmer). Data was normalized with wells containing cells as 100%, and wells without cells (media only control) as 0%.
Potency means the concentration at half of the fitted maximal effect.

Q: Which Potency does the source give for `COc1ccccc1OCC(O)CN1CCN(CC(=O)Nc2c(C)cccc2C)CC1` (stereo not given) here?
A: Its Potency is “inactive”.

Q: With `CCC(=O)O[C@H]1[C@H](O[C@@H]2[C@@H](C)[C@H](O[C@H]3C[C@@](C)(OC)[C@@H](O)[C@H](C)O3)[C@@H](C)C(=O)O[C@H](CC)[C@@](C)(O)[C@H](O)[C@@H](C)C(=O)[C@H](C)C[C@@]2(C)O)O[C@H](C)C[C@@H]1N(C)C` as the molecule, how does the Potency read?
A: Its Potency is “inactive”.

Q: Which Potency does the source give for `Cc1cccc(C)c1OCC(C)N` (stereo not given) here?
A: The Potency was “inactive”.

Q: For `CC(C)(C)NCC(O)c1cc(Cl)c(N)c(Cl)c1` (stereo not given), which Potency is on record?
A: The Potency was “inactive”.

Q: For `CCCCc1nc(Cl)c(CO)n1Cc1ccc(-c2ccccc2-c2nn[nH]n2)cc1`, which Potency is on record?
A: Its Potency is “inactive”.

Q: For `NC(=O)C(c1ccccc1)(c1ccccc1)[C@@H]1CCN(CCc2ccc3c(c2)CCO3)C1`, which Potency is on record?
A: The Potency was “inactive”.

Q: Which Potency does the source give for `CN(C)CCOC(C)(c1ccccc1)c1ccccn1` (stereo not given) here?
A: The Potency was “inactive”.

Q: Which Potency does the source give for `CCCN[C@H]1CCc2nc(N)sc2C1` here?
A: The Potency was “inactive”.

Q: For `OCCN1C[C@H](O)[C@@H](O)[C@H](O)[C@H]1CO`, which Potency is on record?
A: Its Potency is “inactive”.

Q: With `NCCC(O)(P(=O)(O)O)P(=O)(O)O` as the molecule, how does the Potency read?
A: Its Potency is “inactive”.

Q: For `CC1=NS(=O)(=O)c2cc(Cl)ccc2N1`, which Potency is on record?
A: The Potency was “inactive”.

Q: With `CC[C@@H](CO)NC(=O)[C@@H]1C=C2c3cccc4[nH]cc(c34)C[C@H]2N(C)C1` as the molecule, how does the Potency read?
A: Its Potency is “inactive”.

Q: For `O=c1n(CCCN2CCN(c3cccc(Cl)c3)CC2)nc2ccccn12`, which Potency is on record?
A: Its Potency is “inactive”.

Q: Which Potency does the source give for `CN/C(=C\[N+](=O)[O-])NCCSCc1ccc(CN(C)C)o1` here?
A: The Potency was “inactive”.

Q: With `CC12CC3CC(C)(C1)CC(N)(C3)C2` as the molecule, how does the Potency read?
A: The Potency was “inactive”.

Q: Which Potency does the source give for `O=C1OCCN1/N=C/c1ccc([N+](=O)[O-])o1` here?
A: Its Potency is “inactive”.

Q: For `CC#C[C@]1(O)CC[C@H]2[C@@H]3CCC4=CC(=O)CCC4=C3[C@@H](c3ccc(N(C)C)cc3)C[C@@]21C`, which Potency is on record?
A: The Potency was “inactive”.

Q: With `CN(C)CCc1c[nH]c2ccc(C[C@H]3COC(=O)N3)cc12` as the molecule, how does the Potency read?
A: Its Potency is “inactive”.

Q: Which Potency does the source give for `CO[C@H]1C=CO[C@@]2(C)Oc3c(C)c(O)c4c(O)c(c(/C=N/N5CCN(C)CC5)c(O)c4c3C2=O)NC(=O)/C(C)=C\C=C[C@H](C)[C@H](O)[C@@H](C)[C@@H](O)[C@@H](C)[C@H](OC(C)=O)[C@@H]1C` here?
A: The Potency was “inactive”.

Q: Which Potency does the source give for `CN(C)CCN(C)CCc1ccc(Cl)c(Cl)c1` here?
A: Its Potency is “inactive”.

Q: For `C[C@H]1O[C@H](O[C@H]2[C@H](O)[C@@H](O)[C@@H](O[C@H]3[C@H](O)[C@@H](O)[C@H](O)O[C@@H]3CO)O[C@@H]2CO)[C@H](O)[C@@H](O)[C@@H]1N[C@H]1C=C(CO)[C@@H](O)[C@H](O)[C@H]1O`, which Potency is on record?
A: The Potency was “inactive”.

Q: With `O=C(O)C(=O)c1cn(Cc2ccccc2)c2ccc(-c3ccc(OC(F)(F)F)cc3)cc12` as the molecule, how does the Potency read?
A: The Potency was “inactive”.

Q: Which Potency does the source give for `CC(=O)SC[C@@H](C)C(=O)N1CCC[C@H]1C(=O)N[C@@H](Cc1ccccc1)C(=O)O` here?
A: Its Potency is “inactive”.

Q: Which Potency does the source give for `Cc1ccc(C)c(OCCCC(C)(C)C(=O)O)c1` here?
A: The Potency was “inactive”.

Q: Which Potency does the source give for `C#CCN(C)[C@H](C)Cc1ccccc1` here?
A: Its Potency is “inactive”.

Q: For `CS(=O)(=O)CCNCc1ccc(-c2ccc3ncnc(Nc4ccc(OCc5cccc(F)c5)c(Cl)c4)c3c2)o1`, which Potency is on record?
A: The Potency was “inactive”.

Q: With `O=C(O)c1cn(C2CC2)c2cc(N3CCNCC3)c(F)cc2c1=O` as the molecule, how does the Potency read?
A: The Potency was “inactive”.

Q: With `OCCN1CCN(CCCN2c3ccccc3Sc3ccc(Cl)cc32)CC1` as the molecule, how does the Potency read?
A: The Potency was 28.2 µM (active).

Q: Which Potency does the source give for `CN1CCC(=C2c3ccccc3C=Cc3ccccc32)CC1` here?
A: Its Potency is “inactive”.

Q: Which Potency does the source give for `O=C(NCCN1CCOCC1)c1ccc(Cl)cc1` here?
A: The Potency was “inactive”.

Q: With `NCC(O)c1ccc(O)cc1` (stereo not given) as the molecule, how does the Potency read?
A: The Potency was “inactive”.

Q: For `CO/N=C(\C(=O)N[C@@H]1C(=O)N2C(C(=O)O)=C(CSc3nc(=O)c(O)nn3C)CS[C@H]12)c1csc(N)n1`, which Potency is on record?
A: Its Potency is “inactive”.

Q: For `NC(=O)N1c2ccccc2CC(=O)c2ccccc21`, which Potency is on record?
A: Its Potency is “inactive”.

Q: For `CC(COc1ccccc1)N(CCCl)Cc1ccccc1` (stereo not given), which Potency is on record?
A: The Potency was “inactive”.

Q: With `C[C@@H](O)[C@H]1C(=O)N2C(C(=O)O)=C(S[C@@H]3CN[C@H](C(=O)N(C)C)C3)[C@H](C)[C@H]12` as the molecule, how does the Potency read?
A: Its Potency is “inactive”.

Q: With `CC(=O)O[C@]1(C(C)=O)CC[C@H]2[C@@H]3C=C(Cl)C4=CC(=O)[C@@H]5C[C@@H]5[C@]4(C)[C@H]3CC[C@@]21C` as the molecule, how does the Potency read?
A: Its Potency is “inactive”.

Q: With `Cc1sc2c(c1C)C(c1ccc(Cl)cc1)=N[C@@H](CC(=O)OC(C)(C)C)c1nnc(C)n1-2` as the molecule, how does the Potency read?
A: The Potency was “inactive”.

Q: Which Potency does the source give for `CC(=O)N(O)CCCCCNC(=O)CCC(=O)N(O)CCCCCNC(=O)CCC(=O)N(O)CCCCCN` here?
A: The Potency was 25.1 µM (active).

Q: With `Cc1oncc1C(=O)Nc1ccc(C(F)(F)F)cc1` as the molecule, how does the Potency read?
A: The Potency was 8.91 µM (active).

Q: With `CC[C@]1(O)C[C@@H]2CN(CCc3c([nH]c4ccccc34)[C@@](C(=O)OC)(c3cc4c(cc3OC)N(C)[C@H]3[C@@](O)(C(=O)OC)[C@H](OC(C)=O)[C@]5(CC)C=CCN6CC[C@]43[C@@H]65)C2)C1` as the molecule, how does the Potency read?
A: Its Potency is “inactive”.
